DUSP3 inh: VHR1 phosphatase inhibitors, primary screen, biochemical, absorbance, uHTS. recombinant VHR phosphatase, pNPP absorbance. Dual specificity protein phosphatase 3 (Homo sapiens), P51452. AID 1654, 2009. 290,000 tested, 0.52% active. inhibition, % at 13.3 µM; in the data active = inhibition above about 50%
Target sequence (P51452 whole entry, looked up): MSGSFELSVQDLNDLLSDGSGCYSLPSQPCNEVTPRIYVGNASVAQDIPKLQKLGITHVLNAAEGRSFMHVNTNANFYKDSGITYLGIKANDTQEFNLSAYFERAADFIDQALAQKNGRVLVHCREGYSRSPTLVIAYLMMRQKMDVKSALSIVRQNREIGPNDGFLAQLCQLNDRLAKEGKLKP
PriA SSB inh: inhibitors of Klebsiella pneumoniae PriA binding to SSB C-terminal tail, primary screen, biochemical, AlphaScreen. PriA–SSB C-terminal tail interaction (Klebsiella pneumoniae). AlphaScreen SSBct-PriA binding, biotinylated peptide. inhibition, % at 33 µM. 430,000 tested, 0.6% active. AID 1272365, 2023; in the data active = inhibition mostly above about 37%, no sharp cut-off; inactive = mostly below about 20%;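 also: plate controls were negative control peptide for no effect and reference peptide for full effect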
RN4220 kill: growth inhibition of S. aureus RN4220, primary screen, OD600. 16 h. inhibition, % (concentration not given with the values). 330,000 tested, 0.33% active; in the data active = inhibition above about 85%;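 also: plate controls were untreated cells for no effect and reference antibiotic for full effect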
Sa ugtP lethal: growth inhibition of ugtP-null S. aureus, primary screen, RN4220 ugtP deletion, OD600; 330,000 tested, 0.54% active; growth inhibition, % (concentration not given with the values); 16 h; in the data active = growth inhibition above about 68%;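 also: plate controls were untreated wells for no effect and antibiotic for full effect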
CCHFV vOTU inh: CCHFV vOTU protease inhibitors, primary screen, biochemical, Pep-AMC substrate, fluorescence. AID 651958, 2012. Crimean-Congo hemorrhagic fever virus L polyprotein viral ovarian tumor (vOTU) protease …. 370,000 tested, 0.55% active. inhibition, % at 11.5 µM; in the data active = inhibition above about 30%; also: 0% = vehicle wells with enzyme and 100% = no enzyme wells
* = called active by the depositor; x = no result given; ! = not active in a repeat. Rows were chosen to be rich in hits. Some 1.5% of all compounds tested hit in one or more screens of this group.

SMILES | DUSP3 inh | PriA SSB inh | RN4220 kill | Sa ugtP lethal | CCHFV vOTU inh
Cc1nc2ccccn2c1C(=O)NN=Cc1ccc([N+](=O)[O-])o1 | x | -1.5 | 97.9* | 82.4 | x
COc1ccc(-n2ccnc2SCC(=O)Nc2ccc(Cl)cc2)cc1 | x | 49.0* | x | x | x
Cc1cccc(C(=O)N[C@H](C(=O)Nc2nc(C)cs2)C(C)C)c1 | 5.4 | 9.2 | 3.6 | -1.6 | 3.6
Cn1nc(C2CCN(CC(=O)Nc3cc(F)ccc3F)CC2)n(C2CC2)c1=O | x | -14.0 | x | x | x
COC(=O)/C=C1/NC(=Nc2nc(C)cc(C)n2)N(c2cccc(C)c2)C1=O | x | 0.6 | x | x | x
CS(=O)(=O)Nc1cccc(NC(=O)c2cc(N3CCCCC3)ncn2)c1 | x | -19.0 | x | x | x
O=C(CSc1cccc2cccnc12)n1c2ccccc2c2ccccc21 | x | 73.2* | x | x | x
O=C(c1ccc(Cl)c(S(=O)(=O)NCc2ccccc2)c1)N1CCN(c2ccccn2)CC1 | 54.4* | 5.2 | 2.2 | 7.6 | x
CCC1CCCCN1C(=O)CSc1cccc2cccnc12 (centres undefined) | x | 10.5 | x | x | x
CC(=NNc1nc2ccccc2[nH]1)c1ccc2c(c1)OCCO2 | x | 41.6* | 3.2 | -2.2 | x
Cc1cccc(Nc2nc(N)c([N+](=O)[O-])c(N3CC(C)CC(C)C3)n2)c1 (centres undefined) | 2.6 | 50.1* | -0.8 | 57.2 | 13.3
NNC(=O)c1cc(-c2ccc(N)cc2)nc2ccc(Br)cc12 | 54.1* | 0.2 | 4.9 | -3.0 | -4.2
Cc1cc2nc(C)n(CCCN)c2cc1C | 51.0* | -5.0 | 2.8 | -2.0 | -4.5
COc1ccccc1NC(=O)CSc1n[nH]c(-c2ccco2)n1 | x | -3.7 | x | x | 1.5
Cc1ccc(O)c(Nc2nc(-c3ccccc3)nc3ccccc23)c1 | 5.8 | -7.8 | -14.4 | -1.1 | 0.5
O=C(NCCc1c[nH]c2ccccc12)C1CCCN(c2cc(C3CC3)ncn2)C1 (centres undefined) | x | 5.0 | x | x | x
Cc1nn(Cc2ccccc2Cl)c(Cl)c1C(=O)O | 11.9 | 5.4 | 12.0 | 5.2 | 12.9
CCn1c(=O)cc(N2CCN(c3ccc(F)cc3)CC2)[nH]c1=O | x | -12.0 | x | x | x
Cc1ccc(C)c(C(=O)Nc2cnc(-n3cccn3)nc2)c1 | x | -23.0 | x | x | x
Cc1ccccc1NC(=S)NC(=O)CCc1ccccc1 | 13.7 | -22.8 | 3.2 | 85.5* | -2.8
O=S(=O)(Cc1ccco1)C1CCN(S(=O)(=O)c2ccccc2F)CC1 | x | 83.0* | x | x | x
NC(C(=O)NC1C(=O)N2C(C(=O)O)=C(Cl)CSC12)c1ccccc1 (centres undefined) | x | x | 100.5* | 100.2* | x
Cc1oc(-c2cccc(Cl)c2)nc1COC(=O)c1nnn(-c2ccc(Cl)cc2)c1C | x | -3.0 | x | x | x
CCC(C)n1c(=O)c(C(=O)Nc2ccccc2S(N)(=O)=O)c(O)c2ccccc21 (centres undefined) | -0.4 | -12.6 | 103.4* | 76.5 | 20.3
CC(NC(=O)c1cccs1)C(=O)Nc1nc(-c2ccccn2)cs1 (centres undefined) | x | 103.0* | x | x | x
SMILES | DUSP3 inh | PriA SSB inh | RN4220 kill | Sa ugtP lethal | CCHFV vOTU inh
CCCN1CCCc2cc(CCNS(=O)(=O)c3ccc(F)cc3C)ccc21 | x | 51.0* | x | x | x
CC(C)(C)SC[C@@H](O)Cn1c2ccc(Cl)cc2c2cc(Cl)ccc21 | x | -11.0 | x | x | x
CN1CCC(Oc2ccc(Sc3ccccc3)cc2)CC1 | 1.7 | 2.8 | -0.9 | 94.0* | -13.6
COc1ccc2nc(NC(=O)c3ccc([N+](=O)[O-])o3)sc2c1 | 31.9 | -2.3 | 48.2 | 100.2* | -1.5
COc1ccc(C)cc1S(=O)(=O)NCCc1ccc2c(c1)CCCN2C | x | 65.0* | x | x | x
O=C(C[C@H](NCCc1ccccc1)C(=O)O)Nc1ccc(Nc2ccccc2)cc1 | x | -3.0 | x | x | x
CCCN1CCCc2cc(CCNS(=O)(=O)c3ccc(CC)s3)ccc21 | x | 60.0* | x | x | x
O=C1NCCCC1C(=O)N/N=C/c1cc([N+](=O)[O-])ccc1O (centres undefined) | 17.2 | x | x | x | 0.9
Cc1ccc(NC(=O)NCC(c2ccsc2)N2CCOCC2)cc1 (centres undefined) | x | 5.0 | x | x | x
CCOc1ccc(N=c2cc(-c3ccc(OC)cc3)oc3ccccc23)cc1 | -7.5 | 38.6* | -11.1 | -2.6 | -16.4
O=C(CCS(=O)(=O)c1ccccc1)N1CC(c2nc3ccccc3[nH]2)C1 | x | -4.0 | x | x | x
Cc1cccc(N=NC(=S)NNc2cccc(C)c2)c1 | x | 51.6* | -3.1 | -0.3 | 11.0
O=C(CN1NC2=CCSCC2=CC1=O)Nc1nc(-c2ccccn2)cs1 | x | -3.7 | x | x | x
c1ccc(Nc2nc(-c3ccccn3)cs2)nc1 | x | 150.5* | x | x | x
CCOC(=O)c1ccc(NC(=O)CSc2nnc(-c3ccccn3)n2-n2cccc2)cc1 | x | 11.0 | x | x | x
CN(C)c1ccc(NC(=O)C2CCCN(S(=O)(=O)c3ccccc3)C2)cc1 (centres undefined) | 55.8* | 8.5 | 3.1 | 1.5 | 0.2
COc1ccc(NC(=O)N(C)C[C@H]2Oc3c(NS(=O)(=O)c4ccc(OC)cc4)cccc3C(=O)N([C@H](C)CO)C[C@@H]2C)cc1 | x | 15.8 | x | x | -1.8
O=C([O-])c1cc(-c2ccccc2)cc(-c2ccccc2)[n+]1CCc1ccc(Cl)cc1 | x | x | 87.6* | 99.8* | 13.0
COc1ccc(NC(=O)C(c2cc3c(cc2[N+](=O)[O-])OCO3)N(C)c2ccccc2)cc1 (centres undefined) | 1.2 | 39.1* | x | x | 3.9
COc1ccc(Br)c(C(=O)NCc2cc(-c3ccco3)n(C)n2)c1 | x | 7.0 | x | x | x
COC(=O)C1CCN(C2=C(NS(=O)(=O)c3ccc(Cl)cc3)C(=O)c3ccccc3C2=O)CC1 | 31.0 | 72.6* | 19.4 | -10.7 | 6.4
CC(C)(C)c1nnc(N/N=C/c2cc(Br)ccc2O)n(N)c1=O | 22.7 | x | x | x | 2.4
NNc1nc(-c2ccccn2)cs1 | x | 130.5* | x | x | x
N#Cc1c(N)sc(=S)c2c1CCCC2 | -11.3 | 64.9* | 22.9 | 13.2 | -7.5
Cc1nc(C)c(-c2csc(Nc3cccc(O)c3)n2)s1 | 29.6 | -8.4 | -1.0 | 0.4 | 11.9
SMILES | DUSP3 inh | PriA SSB inh | RN4220 kill | Sa ugtP lethal | CCHFV vOTU inh
CCOc1ccc(C(=O)N2CCN(c3nc4ccc(Br)cc4s3)CC2)cc1 | x | -12.0 | x | x | x
COc1ccccc1CN(C)CC(=O)Nc1cccc(S(=O)(=O)N2CCCC2)c1 | x | -3.0 | -0.9 | -2.0 | -13.1
Oc1c(Cl)cc(Cl)cc1C=Nc1nccs1 | x | 55.7* | 24.2 | 3.1 | x
O=C(Nc1ccc(-c2ccc3nnc(-c4ccccn4)n3n2)cc1)c1cccc(F)c1 | x | 40.0* | x | x | x
O=S(=O)(O)c1cc(O)c2ccc(Nc3ccccc3)cc2c1 | x | 10.9 | 2.0 | -3.8 | -9.6
COc1ccc(OC)c(-c2cc(C3CCN(c4ncccc4[N+](=O)[O-])CC3)[nH]n2)c1 | -3.7 | 65.0* | 7.3 | -8.0 | 11.3
O=C(c1cncc(Br)c1)N1CC(N2C(=O)C3CC=CCC3C2=O)C1 (centres undefined) | x | -20.0 | x | x | x
COc1cccc2c1C(=O)c1c(O)c3c(c(O)c1C2=O)CC(O)(C(C)=O)CC3OC1CC(O)C(O)C(C)O1 (centres undefined) | x | 22.4 | x | x | 3.7
CC(C)c1nn(Cc2ccccc2Cl)c(=O)c2c1cnn2C(C)(C)C | x | -20.0 | x | x | x
CCCNC(=O)COC(=O)/C=C/c1cccc(F)c1 | 26.2 | -27.4 | 3.2 | 5.5 | 14.4

High-throughput results as filed in PubChem BioAssay.
